Bioassay records as filed in PubChem.
S-ASM inh – blocks human secretory acid sphingomyelinase. Potency, µM (titrated, usually from 57.5 µM), inactives show at the highest dose activity change, negative = inhibition, usual class: inhibitors. placental ASM, HMU-PC fluorogenic substrate, 60 min. 0.006% of 340,000 active. P17405. AID 504937; further: potency means the concentration at half of the fitted maximal effect
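Fluorescence read-out (Ex 386 nm, Em 447 nm) after stopping the reaction at pH 10. Enzyme: ASM from human placenta; substrate HMU-PC0, 9 uM final; 60 min, 37 °C. Compound preincubation 10 min, ambient temperature.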
12-LOX inh – blocks human arachidonate 12S-lipoxygenase; AID 1671190; purified 12hLO, xylenol orange hydroperoxide absorbance; Potency, µM (doses to about 108 µM), without a hit: at the top dose activity change, negative = inhibition, most hits filed as inhibitors; 1.1% of 580,000 active; further: potency means the concentration at half of the fitted maximal effect; on the % scale 0 is the no-effect control and ±100 the full control effect
Target sequence (P18054 whole entry, looked up): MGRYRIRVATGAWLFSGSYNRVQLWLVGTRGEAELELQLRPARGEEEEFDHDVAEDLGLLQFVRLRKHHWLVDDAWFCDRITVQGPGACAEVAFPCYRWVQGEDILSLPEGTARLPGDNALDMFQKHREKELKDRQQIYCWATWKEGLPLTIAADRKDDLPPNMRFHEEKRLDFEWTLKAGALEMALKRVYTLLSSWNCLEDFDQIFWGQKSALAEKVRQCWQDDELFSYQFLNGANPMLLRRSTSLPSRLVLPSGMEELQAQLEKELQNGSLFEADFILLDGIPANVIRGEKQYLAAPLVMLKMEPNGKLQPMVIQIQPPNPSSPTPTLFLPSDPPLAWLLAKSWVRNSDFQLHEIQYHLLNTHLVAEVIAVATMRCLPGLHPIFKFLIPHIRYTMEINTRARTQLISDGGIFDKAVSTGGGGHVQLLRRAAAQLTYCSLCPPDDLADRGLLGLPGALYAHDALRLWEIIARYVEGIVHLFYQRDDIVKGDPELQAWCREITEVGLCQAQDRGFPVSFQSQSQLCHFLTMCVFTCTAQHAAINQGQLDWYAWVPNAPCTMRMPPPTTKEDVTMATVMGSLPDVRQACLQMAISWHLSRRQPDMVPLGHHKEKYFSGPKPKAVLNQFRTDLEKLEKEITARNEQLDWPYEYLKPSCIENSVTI
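Hydroperoxide product was detected by ferrous iron/xylenol orange as the 573 to 405 nm absorbance ratio. Arachidonic acid at 40 uM (final) was turned over for 30 min at room temperature by 150 nM human 12hLO, pH 7.0 Hepes buffer, after 15 min compound preincubation.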
MmCpn inh – blocks the Methanococcus maripaludis chaperonin Mm-Cpn; purified Mm-Cpn ATPase, ADP Transcreener TR-FRET; Potency, µM (series often up to 76.9 µM), without a hit: at the top dose activity, negative = inhibition, most hits filed as inhibitors; 0.031% of 330,000 active; AID 504842; further: potency means the concentration at half of the fitted maximal effect; on the % scale 0 is the no-effect control and ±100 the full control effect; nearly all actives have a fitted effect of over 80% in size
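Quantitative HTS used 25 nM Mm-CPN and 10 uM ATP in magnesium/KCl Tris buffer, pH 7.4, with 1 mM DTT. Hydrolysis ran 30 min at 37°C; ADP was read by HTRF.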
PINK1 modulator – changes PINK1 expression; Potency, µM (series often up to 76.6 µM), for the others: at the top dose activation (PINK1 increase), actives largely listed as activators; PINK1 immunofluorescence, high-content cytometry, 24 h; 0.2% of 410,000 active; active means well fitted activation curve with a large enough effect; inconclusive means small, poorly fitted or top-dose-only effect; cell line not stated here; further: potency means the concentration at half of the fitted maximal effect; % of control where 0% means no effect; nearly all actives have a fitted effect of over 65% in size
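Cells are seeded, rested 12 hours, then given compound at five concentrations or DMSO for 24 hours. After fixation, blocking and antibody staining, PINK1 amount and mitochondrial localization are scored; CCCP serves as control.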
CCT modulator – changes cytosolic chaperonin activity; purified chaperonin ATPase assay, HTRF ADP detection, 30 min; activity change, % (concentration not given with the values), hits read low; 0.3% of 360,000 active; in the data active means activity change below about -30%; further: on the % scale 0 is the no-effect control and ±100 the full control effect
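TRiC (40 or 20 nM final, by batch activity) in 30 mM Tris pH 7.4, 100 mM KCl, 5 mM MgCl2, 1 mM DTT was treated with compound at 76 uM single dose, then 10 uM ATP, 30 min at 37 °C. ADP was read by HTRF Transcreener.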
p53 reactivator – mutant p53 re-activation in reporter cells. Potency, µM (top dose mostly 92.2 µM), for the others: top-dose activity change, positive = activation, most hits filed as activators. 0.063% of 320,000 active. H1299 p53-A138V BP100-luciferase reporter, luminescence, 24 h; further: potency means the concentration at half of the fitted maximal effect; % of control where 0% means no effect; nearly all actives have a fitted effect of over 45% in size
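H1299 (p53-null), stable ts p53-A138V + BP100-Luc; 1000 cells/well, Opti-MEM/10% FBS; cpd 4 pt, 1:5; 24 h, 37 deg C, 5% CO2; detection reagent 10 min RT; luminescence.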
* = called active by the depositor; i = inactive; ? = inconclusive; · = no result given; ! = a repeat was not active; [ ] = dose if it differs, or a comment. The list is not random: actives were taken first. Their share in the collection is about 1.4%. Unless noted, the call rests on the fitted dose curve; in most records, active means well fitted curve in the direction sought with a large enough effect; inconclusive means small, poorly fitted or top-dose-only effect, or another doubt; inactive means no such curve, though single readings can be large; an effect the other way counts as inactive or inconclusive.

SMILES	S-ASM inh	12-LOX inh	MmCpn inh	PINK1 modulator	CCT modulator	p53 reactivator
CCOc1ccc(/C=C2\SC(=S)N(CCCC(=O)NCCCN3CCOCC3)C2=O)cc1	-16.8%	-28.5%	-0.5%	7.8%	-38.5*	-12.3%
O=C(COc1ccccc1)NC(=S)Nc1cccc2c(O)cccc12	·	44.7µM*	·	8.1%	0.6	·
CC(C)CCNC(=O)c1cc(-c2ccco2)nc2ccccc12	123.1%	?	-3.6%	-1.5%	-1.5	-6.6%
O=C(/C=C/c1ccc([N+](=O)[O-])cc1)c1ccco1	-1.0%	3.6%	-3.7%	0.8%	-2.4	10.5%
Cc1csc(CNC(=O)c2ccc(C(N)=O)cc2)n1	·	-25.8%	·	·	·	·
O=C(NCc1ccncc1)C(=O)NCc1ccncc1	-1.2%	-26.4%	3.2%	1.7%	-2.3	-0.2%
COc1ccc(/C=C/C(=O)OCC(=O)Nc2ccc(Cl)c(S(=O)(=O)N(C)C)c2)cc1OC	-11.4%	0.794µM*	-9.4%	-2.1%	-2.0	-5.6%
Nc1ccccc1SC1CC(=O)N(c2ccc(Cl)c(Cl)c2)C1=O (configuration not stated)	-5.8%	-7.5%	-0.2%	3.8%	0.5	3.0%
O=C(CSc1ncccc1C(=O)O)NC12CC3CC(CC(C3)C1)C2	0.4%	22.4µM*	-0.8%	-0.5%	-1.0	0.0%
Cc1ccsc1C(=O)N1CCC2(CC1)NC(=O)N(c1cccc(F)c1)N2	·	2.82µM*	·	·	·	·
Cc1cccc(C2CC3(CC(C)(C)NC(=S)N3)Oc3cc(O)ccc32)c1 (configuration not stated)	-2.2%	39.8µM*	-20.9%	-2.3%	1.4	-6.0%
Cc1ccc(OCC(=O)Nc2ccc(S(=O)(=O)Nc3cc(C)nc(C)n3)cc2)cc1	-2.4%	-2.6%	?	0.0%	1.8	14.6%
COc1ccc(/C=C/C(=O)OCC(=O)Nc2ccc(S(N)(=O)=O)cc2)cc1OC	10.5%	0.0%	1.6%	-0.6%	-3.5	1.0%
COc1ccc(OC)c(S(=O)(=O)CC(=O)c2cc3ccc(OC)cc3oc2=O)c1	3.7%	·	0.2%	4.6%	-0.2	0.0%
Cc1ccc(-c2cc(C(=O)Nc3ccccc3C(N)=O)c3ccccc3n2)o1	i	6.31µM*	·	1.0%	0.5	·
N#Cc1c(Nc2cccc(F)c2)sc(C(=O)c2ccc(Cl)cc2)c1N	·	44.7µM*	·	0.1%	·	·
CN(CCCNC(=O)c1nc2ccccc2c(=O)[nH]1)C(=O)c1ccccc1	·	3.7%	·	·	·	·
O=S(=O)(Nc1cccnc1)c1cccc(Cl)c1	-0.5%	0.8%	1.1%	14.6%[38.3 µM]	-0.6	-6.0%
O=S(=O)(c1cc(F)ccc1F)N1CCN(c2ncccn2)CC1	-1.9%	-4.0%	0.9%	-0.3%	-0.7	27.9%
Cc1ccc(N(CC(=O)Nc2ccc(-c3nc4ccc(C)cc4s3)cc2)S(C)(=O)=O)cc1	51.5%	1.6%	?	2.7%	-40.2*	?
O=c1c(-c2ccccc2)coc2c(CN3CCCC3)c(O)ccc12	130.3%	2.0%	44.7µM*	6.5%[38.3 µM]	-3.1	-1.0%
CCc1noc(-c2ccn3c(CNC(=O)c4ccc(F)cc4)nnc3c2)n1	·	11.3%	·	·	·	·
CSCc1cccc(C(=O)N(CC2CCOC2)C2CC2)c1 (configuration not stated)	·	13.7%	·	·	·	·
O=C1CCC2(CC1)NC(=O)N(c1ccccc1)N2	0.2%	?	0.5%	2.7%	-4.6	7.6%
CCn1nc(C(=O)N2CC(C(=O)N(C)C)Oc3ccccc32)c2ccccc2c1=O (configuration not stated)	·	10.0%	·	·	·	·
SMILES	S-ASM inh	12-LOX inh	MmCpn inh	PINK1 modulator	CCT modulator	p53 reactivator
O=C(O)c1ccc(NC(=S)NC(=O)c2ccc3ccccc3c2)cc1	·	?	1.8%	0.2%	-0.2	30.2%
CC1(C(=O)NS(=O)(=O)c2ccc(Br)cc2)CCN1C(=O)CCc1ccccc1 (configuration not stated)	·	?	·	0.0%	-78.9*	·
C=CCN(CCC(=O)NC(=O)NC)Cc1ccccc1	·	11.5%	·	·	·	·
CCN(C)c1cc2c(c3c1ccn3C)C1CCC2C1 (configuration not stated)	·	-26.0%	·	16.5%	0.7	·
O=C1/C(=C\c2cccc([N+](=O)[O-])c2O)SC(=S)N1Cc1ccccc1	-18.2%	?	0.5%	?	0.2	2.3%
Cn1c(-c2cccc([N+](=O)[O-])c2)cnc1NCc1cccc([N+](=O)[O-])c1	-4.3%	?	0.4%	5.3%	0.8	-3.1%
Cn1c(=O)c2c(nc(Nc3ccc(Cl)c(Cl)c3)n2CC(=O)O)n(C)c1=O	·	-58.6%	·	·	·	·
O=C(c1ccco1)N1CCN(CCCCOc2ccc(F)cc2)CC1	2.2%	31.6µM*	-1.6%	-0.3%	-0.9	4.0%
CCN1/C(=C/c2ccc3cc(C)ccc3[n+]2CC)Sc2cc(C)ccc21	-17.9%	35.5µM*	-15.5%	?	-1.5	6.4%
Cc1cccc(S(=O)(=O)NC(=O)C2(C)CCN2C(=O)c2ccccc2CCc2ccccc2)c1 (configuration not stated)	·	-6.8%	·	-0.4%	-2.4	·
Cc1cc(N2CCC(C(=O)Nc3ccc(F)cc3)CC2)nc(-c2ccccc2)n1	-4.3%	-13.4%	-1.5%	-1.5%	-1.0	0.5%
CCC(NC(=O)c1csc(C)c1-c1ccccc1)c1ccc(C(C)C)cc1 (configuration not stated)	·	-61.3%	·	·	·	·
C1CNC(CN2CCOCC2)C1 (configuration not stated)	·	8.91µM*	·	·	·	·
CN1C=CC2=C(C#N)C(N)C(C#N)(C#N)C(c3ccccc3)C2C1 (configuration not stated)	i	-14.7%	0.2%	11.2µM*	-1.9	3.2%
CC1=CC(c2ccccc2)n2nc(N)nc2N1 (configuration not stated)	i	15.6%	·	0.0%	-86.9*	·
COc1ccccc1-c1cc(C(=O)O)c2cc(C)cc(C)c2n1	·	28.2µM*	·	·	·	·
O=C(Nc1cccc(S(=O)(=O)N2CCCCC2)c1)c1ccccc1NS(=O)(=O)c1ccc(F)cc1	24.1%	-9.3%	-7.5%	14.1µM*	-0.3	2.1%
O=C(/C=C/c1ccccc1)NC(=S)NNC(=O)c1ccccc1	·	6.31µM*	·	·	·	·
COC(=O)c1cc(Cl)c(NC(=O)/C=C/c2ccc(Cl)cc2Cl)cc1OC	39.1%	0.0%	-2.2%	14.1µM*!	1.8	0.5%
